The values that follow come from article PMC4336329 (PLoS ONE, 2015).

The campaign covered roughly 310,000 compounds. About 14,000 (4.5%) showed an effect of 50% or more. The effect is printed as a negative number. The entries come from a sample that favours strong results as a whole.
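Also: peak tail current of the secondary pulse compared with the same well before compound.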

The target in this experiment is human ether-à-go-go-related gene (hERG) potassium channel (human, UniProt Q12809). Put plainly: primary screen, population patch clamp on CHO cells stably expressing hERG; higher = less effect of the substance.
human ether-à-go-go-related gene (hERG) potassium channel, sequence (Q12809 whole entry, looked up): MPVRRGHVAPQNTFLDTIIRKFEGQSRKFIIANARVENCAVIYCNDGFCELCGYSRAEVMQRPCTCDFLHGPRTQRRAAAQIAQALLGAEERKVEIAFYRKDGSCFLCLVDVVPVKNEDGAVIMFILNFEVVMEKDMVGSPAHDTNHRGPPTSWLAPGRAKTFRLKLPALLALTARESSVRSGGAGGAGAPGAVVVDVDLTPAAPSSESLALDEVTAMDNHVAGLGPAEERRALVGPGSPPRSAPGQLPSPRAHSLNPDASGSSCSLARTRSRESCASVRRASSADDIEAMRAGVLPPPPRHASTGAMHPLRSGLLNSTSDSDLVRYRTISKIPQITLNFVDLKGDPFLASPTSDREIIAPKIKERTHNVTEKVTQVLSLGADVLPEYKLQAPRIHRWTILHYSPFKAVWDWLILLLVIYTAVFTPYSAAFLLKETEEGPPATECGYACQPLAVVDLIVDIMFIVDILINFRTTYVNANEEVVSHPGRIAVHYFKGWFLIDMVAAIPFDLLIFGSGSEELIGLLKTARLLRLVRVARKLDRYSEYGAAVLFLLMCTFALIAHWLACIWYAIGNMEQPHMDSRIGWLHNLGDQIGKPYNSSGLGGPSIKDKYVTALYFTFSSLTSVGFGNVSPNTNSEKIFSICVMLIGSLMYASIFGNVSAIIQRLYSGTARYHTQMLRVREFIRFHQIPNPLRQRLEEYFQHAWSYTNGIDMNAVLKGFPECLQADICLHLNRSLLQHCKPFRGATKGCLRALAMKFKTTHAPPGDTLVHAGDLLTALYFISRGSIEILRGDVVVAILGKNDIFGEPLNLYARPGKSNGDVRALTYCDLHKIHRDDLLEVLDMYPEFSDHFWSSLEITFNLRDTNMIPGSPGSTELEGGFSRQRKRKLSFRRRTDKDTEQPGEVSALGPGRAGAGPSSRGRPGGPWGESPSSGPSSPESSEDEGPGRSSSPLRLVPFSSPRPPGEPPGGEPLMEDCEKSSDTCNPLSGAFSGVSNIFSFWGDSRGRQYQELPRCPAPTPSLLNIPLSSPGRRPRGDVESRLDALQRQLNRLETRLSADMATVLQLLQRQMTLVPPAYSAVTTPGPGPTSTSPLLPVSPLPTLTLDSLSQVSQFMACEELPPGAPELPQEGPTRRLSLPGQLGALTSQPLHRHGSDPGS
On to `COc1ccc(CC2(CO)CCN(Cc3cccnc3)CC2)cc1`, for which the “hERG current change (%, negative = inhibition) at 10uM” value was -40.3%.

For `N=c1c(C(=O)NCC2CCCO2)cc2c(=O)n3ccccc3nc2n1C1CCCCC1` (centres unmarked), the “hERG current change (%, negative = inhibition) at 10uM” value is on record as -77.3%.

Take `CC(C)c1nc2oc3c(NCc4ccccn4)ncnc3c2c2c1COC(C)(C)C2`: the “hERG current change (%, negative = inhibition) at 10uM” value is 5.62%.

`Cc1cccc(NC(=S)NCCN(C2CCCCC2)C2CCCC2)c1`: the “hERG current change (%, negative = inhibition) at 10uM” value is on record as -70.3%.

In the case of `CCCCCCn1c(N2CCC(C(N)=O)CC2)nc2c1c(=O)n(C)c(=O)n2C`, the “hERG current change (%, negative = inhibition) at 10uM” value is recorded as -56.4%.

On to `CC(=NCCc1c[nH]c2ccccc12)c1c(O)n(Cc2ccccc2)c(=O)[nH]c1=O`, for which the “hERG current change (%, negative = inhibition) at 10uM” value is given as 0.859%.

For the molecule `CCOC(=O)c1ccc(S(=O)(=O)N2CCN(CCC#N)CC2)cc1`, the “hERG current change (%, negative = inhibition) at 10uM” value was -14.7%.

For the molecule `O=C(c1cccc(C(F)(F)F)c1)C1CCCN(Cc2ccc(OCCO)cc2)C1` (centres unmarked), the “hERG current change (%, negative = inhibition) at 10uM” value is recorded as -69.8%.

In the case of `COCc1ccc(CN2CCc3c([nH]c4ccccc34)C2C(C)(C)C)o1` (centres unmarked), the “hERG current change (%, negative = inhibition) at 10uM” value was 7.25%.

Take `Cc1ccc(NC(=O)NCCCN2CCOCC2)cc1`: the “hERG current change (%, negative = inhibition) at 10uM” value is reported as 4.63%.

Consider `Cc1ccc(CC(=O)NCCC(=O)O)cc1`, for which the “hERG current change (%, negative = inhibition) at 10uM” value is 16.9%.

Turning to `O=C(C1CCCCC1)N1CCCc2ccccc21`, the “hERG current change (%, negative = inhibition) at 10uM” value was found to be -5.03%.

Take `COc1cccc(NC(=O)c2cnc[nH]2)c1`: the “hERG current change (%, negative = inhibition) at 10uM” value is listed as 25.1%.

With `O=C(c1noc2c1CCCC2)N1CCC(CO)(Cc2ccccc2Cl)CC1`, the “hERG current change (%, negative = inhibition) at 10uM” value is listed as -22.9%.

Regarding `Cl.Clc1ccc(CN2C3=NCCCN3c3ccccc32)cc1Cl`, the “hERG current change (%, negative = inhibition) at 10uM” value is -76.3%.

For `O=[N+]([O-])c1cc(C(F)(F)F)ccc1NCCOc1ccccc1`, the “hERG current change (%, negative = inhibition) at 10uM” value is -3.64%.

For the molecule `Cc1cc(C(=O)C(=O)O)c(C)n1-c1ccc(Cl)cc1`, the “hERG current change (%, negative = inhibition) at 10uM” value is -43.4%.

As for `CC1CCCCN1CCCNC(=O)C1CCN(c2nnc(-n3cccc3)s2)CC1` (centres unmarked), the “hERG current change (%, negative = inhibition) at 10uM” value was -27.1%.

With `COc1ccccc1Nc1nc(NCCO)nc(N)c1[N+](=O)[O-]`, the “hERG current change (%, negative = inhibition) at 10uM” value was 2.88%.

`CCCNC(=O)NC(=O)CSc1ncc(C(F)(F)F)cc1Cl`: the “hERG current change (%, negative = inhibition) at 10uM” value is 12.6%.

With `CN(C)CCCN(C(=O)c1sc2ccccc2c1Cl)c1nc2ccc(F)cc2s1.Cl`, the “hERG current change (%, negative = inhibition) at 10uM” value is listed as -19.7%.

As to `COc1ccc(Cn2ccnc2)cc1[N+](=O)[O-]`, the “hERG current change (%, negative = inhibition) at 10uM” value was -0.186%.

`CN(C)S(=O)(=O)c1cc(C(=O)Nc2ccccc2C(=O)NC2CC2)ccc1Cl`: the “hERG current change (%, negative = inhibition) at 10uM” value is given as -62.2%.

For `Cc1cccc(-c2cc3nc(C)cc(NCCCn4ccnc4)n3n2)c1`, the “hERG current change (%, negative = inhibition) at 10uM” value was -59.3%.

For `CCOC(=O)c1ccc(NC(=O)CNC(=O)c2ccco2)cc1`, the “hERG current change (%, negative = inhibition) at 10uM” value was 13.8%.

Take `COc1ccc(NC(=S)N(CCCN2CCOCC2)C(C)c2cc3ccccc3o2)cc1` (centres unmarked): the “hERG current change (%, negative = inhibition) at 10uM” value is -78.4%.

`Cc1cccc(-c2nc3ccc(C(=O)NCCN4CCN(C)CC4)cc3nc2-c2cccc(C)c2)c1`: the “hERG current change (%, negative = inhibition) at 10uM” value is -11.7%.

On to `COc1ccc(CN2CCNCC2)cc1.Cl`, for which the “hERG current change (%, negative = inhibition) at 10uM” value is reported as 21.6%.

Consider `Cc1nc(NCc2ccc(S(N)(=O)=O)cc2)c2c(C)c(C)sc2n1`, for which the “hERG current change (%, negative = inhibition) at 10uM” value is reported as 2.83%.

Take `CCc1ccc(-c2nnn(Cc3nc4ccccc4s3)n2)cc1`: the “hERG current change (%, negative = inhibition) at 10uM” value is reported as -10.3%.

Consider `O=C(c1ccccc1)c1ccc2c(c1)OCCOCCOCCOCCO2`, for which the “hERG current change (%, negative = inhibition) at 10uM” value is reported as -65%.

With `Cc1ccc(-n2[nH]c(C)c(/C=N/c3ccccn3)c2=O)cc1`, the “hERG current change (%, negative = inhibition) at 10uM” value is reported as 2.58%.

Take `CC1=CC(=O)C=C(C)C1=NOc1ccc([N+](=O)[O-])cc1`: the “hERG current change (%, negative = inhibition) at 10uM” value was -3.45%.

With `Cc1nc2nc(C)c(CCC(=O)N3CCOCC3)c(C)n2n1`, the “hERG current change (%, negative = inhibition) at 10uM” value was -21%.

For `CC1=NNC(=O)C1CCC(=O)N/N=C\c1ccccc1[N+](=O)[O-]` (centres unmarked), the “hERG current change (%, negative = inhibition) at 10uM” value is 0.38%.

Turning to `CCc1nnc(NS(=O)(=O)c2ccc(Nc3ccc([N+](=O)[O-])c4nonc34)cc2)s1`, the “hERG current change (%, negative = inhibition) at 10uM” value is on record as 46.6%.

For the molecule `Cc1cc(OCC#N)nc(N)n1`, the “hERG current change (%, negative = inhibition) at 10uM” value is recorded as 3.69%.

As for `Cc1ccc(OCCNC(=O)CCC(=O)N2CCOCC2)cc1`, the “hERG current change (%, negative = inhibition) at 10uM” value is 15.9%.

Take `CCN1C(=O)C(O)(CC(=O)/C=C/C=C/c2ccccc2)c2ccccc21` (centres unmarked): the “hERG current change (%, negative = inhibition) at 10uM” value was -0.629%.

As to `Cc1nc(SC2CC(=O)N(c3ccccc3)C2=O)nc2c1CCCC2` (centres unmarked), the “hERG current change (%, negative = inhibition) at 10uM” value worked out at -3.22%.

With `Cc1ccc(C(=O)N/C(=C\c2ccco2)C(=O)NCCN2CCCCC2)cc1C`, the “hERG current change (%, negative = inhibition) at 10uM” value was -60.1%.

Take `CCOC(=O)c1ccc(NC(=O)CCc2nc(-c3ccc(Cl)cc3)no2)cc1`: the “hERG current change (%, negative = inhibition) at 10uM” value was 8.36%.

`CCc1ccc(C(=O)Nc2cc3c(cc2Cl)OCCCO3)cc1`: the “hERG current change (%, negative = inhibition) at 10uM” value is on record as 23.5%.

As for `CC1CCC2C(=O)N(c3ccc(NC4CCCCC4)c([N+](=O)[O-])c3)C(=O)C2C1` (centres unmarked), the “hERG current change (%, negative = inhibition) at 10uM” value came out at 1.71%.

As for `O=C(CN1CCOCC1)Nc1c2c(nc3ccccc13)N(Cc1ccccc1)CC2.O=C(O)C(=O)O`, the “hERG current change (%, negative = inhibition) at 10uM” value is listed as -68.9%.

Regarding `O=C1CSC(c2cn(-c3ccccc3)nc2-c2cccs2)N1Cc1ccccc1` (centres unmarked), the “hERG current change (%, negative = inhibition) at 10uM” value was -1.38%.

`Clc1ccc(-n2nnnc2-c2ccccc2)cc1`: the “hERG current change (%, negative = inhibition) at 10uM” value was found to be -0.933%.

In the case of `CCOc1cccc(OCCCCN2CCCCC2)c1`, the “hERG current change (%, negative = inhibition) at 10uM” value is -38.1%.

As for `CCn1c(=O)cc(OCC(=O)Nc2ccccc2C#N)c2ccccc21`, the “hERG current change (%, negative = inhibition) at 10uM” value turned out to be 6.06%.

In the case of `CC1(C)Cc2nc3sc4c(N(CCO)CCO)ncnc4c3cc2CO1`, the “hERG current change (%, negative = inhibition) at 10uM” value was 3.56%.

For `COc1ccc(/C=C2/CCc3ccccc3C2=O)cc1CN1CCOCC1`, the “hERG current change (%, negative = inhibition) at 10uM” value was -59.6%.

Regarding `CC(C)OC(=O)c1c2c(n3ccccc13)C(=O)c1ccccc1C2=O`, the “hERG current change (%, negative = inhibition) at 10uM” value is on record as 5.73%.

Consider `O=C(Nc1ccc(N2CCOCC2)nc1)c1ccc(Cl)cc1`, for which the “hERG current change (%, negative = inhibition) at 10uM” value turned out to be -11.5%.
